Measured values as given in PMC7862700, “An all-to-all approach to the identification of sequence-specific readers for epigenetic DNA modifications on cytosine”.

Experiments:
Test in all cases: DAPPL (digital affinity profiling via proximity ligation, sequencing); 10 mM Tris-HCl pH 7.5, 50 mM NaCl, 1 mM DTT, 4% glycerol, room temperature, 30 min; GST-TFs on glutathione beads, 16-mer random dsDNA library, 0.1% formaldehyde crosslink after washing; high values mean tight binding
ETV5 = ETV5 (Homo sapiens, UniProt P41161 1-510); conditions: protein: recombinant; tags: N-terminal GST; dsDNA, one strand shown
Chain of ETV5 (P41161 whole entry, the tested form may be a part): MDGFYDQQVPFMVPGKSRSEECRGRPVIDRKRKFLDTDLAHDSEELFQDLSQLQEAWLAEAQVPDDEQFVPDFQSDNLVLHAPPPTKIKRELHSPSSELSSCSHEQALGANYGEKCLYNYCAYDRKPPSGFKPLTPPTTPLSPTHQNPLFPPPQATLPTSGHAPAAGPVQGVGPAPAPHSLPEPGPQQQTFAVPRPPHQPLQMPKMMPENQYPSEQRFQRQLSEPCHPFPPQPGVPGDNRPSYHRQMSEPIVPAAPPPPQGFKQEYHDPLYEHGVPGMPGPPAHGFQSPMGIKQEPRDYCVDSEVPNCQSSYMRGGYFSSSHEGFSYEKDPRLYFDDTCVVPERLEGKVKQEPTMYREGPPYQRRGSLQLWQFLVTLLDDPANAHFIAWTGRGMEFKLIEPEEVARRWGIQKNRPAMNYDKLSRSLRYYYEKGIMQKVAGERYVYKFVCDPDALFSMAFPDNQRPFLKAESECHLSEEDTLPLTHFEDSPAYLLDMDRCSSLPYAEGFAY
Summary of the method: (§1)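 In yeast, human transcription factors were expressed with a GST fusion, then pulled down on glutathione beads and given DNA barcodes. Pooled with a tag-only sample, they were exposed to 200 nmole of a 16-mer random double-stranded DNA library (Tris/NaCl/DTT/glycerol buffer, room temperature, 30 min), washed, crosslinked with 0.1% formaldehyde, proximity-ligated using BsaI/T4 ligase for 1 h at 37 °C, PCR-amplified and read on an Illumina NextSeq500. Each hexamer's frequency of reads for a factor, divided by the matching frequency for the tag-only sample, gives the binding signal.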

HSF1 = HSF1 (Homo sapiens, UniProt Q00613 1-529); conditions: protein: recombinant; tags: N-terminal GST; chain copies: 3; dsDNA, one strand shown
Chain of HSF1 (Q00613 whole entry): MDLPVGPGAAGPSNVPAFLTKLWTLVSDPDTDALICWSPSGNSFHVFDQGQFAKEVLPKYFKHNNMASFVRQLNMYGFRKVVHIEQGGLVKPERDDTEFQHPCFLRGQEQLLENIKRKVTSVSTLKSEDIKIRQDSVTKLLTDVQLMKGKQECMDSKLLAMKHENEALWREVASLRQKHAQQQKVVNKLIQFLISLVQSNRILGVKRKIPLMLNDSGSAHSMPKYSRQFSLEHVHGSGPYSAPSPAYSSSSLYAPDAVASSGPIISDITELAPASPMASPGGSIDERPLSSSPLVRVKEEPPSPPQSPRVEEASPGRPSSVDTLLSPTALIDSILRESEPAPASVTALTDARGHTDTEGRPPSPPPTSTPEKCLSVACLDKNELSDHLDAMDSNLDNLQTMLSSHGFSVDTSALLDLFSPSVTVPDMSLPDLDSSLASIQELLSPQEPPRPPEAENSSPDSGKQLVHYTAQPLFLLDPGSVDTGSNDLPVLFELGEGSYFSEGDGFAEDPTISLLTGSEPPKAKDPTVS
Summary of the method: as §1

SPIC = molecular target: T1, SPIC (Homo sapiens, UniProt Q8N5J4 1-248); conditions: protein: recombinant; tags: N-terminal GST; dsDNA, one strand shown
T1 sequence: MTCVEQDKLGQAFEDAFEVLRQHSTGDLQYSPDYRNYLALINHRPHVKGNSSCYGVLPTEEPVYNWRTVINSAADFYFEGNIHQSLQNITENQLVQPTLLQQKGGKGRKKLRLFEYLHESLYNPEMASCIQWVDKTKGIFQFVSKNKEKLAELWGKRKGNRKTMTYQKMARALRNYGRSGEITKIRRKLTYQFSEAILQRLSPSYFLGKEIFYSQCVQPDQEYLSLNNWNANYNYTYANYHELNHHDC
Summary of the method: as §1

ELF4 = ELF4 (Homo sapiens, UniProt Q99607 1-663); conditions: protein: recombinant; tags: N-terminal GST; dsDNA, one strand shown
Chain of ELF4 (Q99607 whole entry): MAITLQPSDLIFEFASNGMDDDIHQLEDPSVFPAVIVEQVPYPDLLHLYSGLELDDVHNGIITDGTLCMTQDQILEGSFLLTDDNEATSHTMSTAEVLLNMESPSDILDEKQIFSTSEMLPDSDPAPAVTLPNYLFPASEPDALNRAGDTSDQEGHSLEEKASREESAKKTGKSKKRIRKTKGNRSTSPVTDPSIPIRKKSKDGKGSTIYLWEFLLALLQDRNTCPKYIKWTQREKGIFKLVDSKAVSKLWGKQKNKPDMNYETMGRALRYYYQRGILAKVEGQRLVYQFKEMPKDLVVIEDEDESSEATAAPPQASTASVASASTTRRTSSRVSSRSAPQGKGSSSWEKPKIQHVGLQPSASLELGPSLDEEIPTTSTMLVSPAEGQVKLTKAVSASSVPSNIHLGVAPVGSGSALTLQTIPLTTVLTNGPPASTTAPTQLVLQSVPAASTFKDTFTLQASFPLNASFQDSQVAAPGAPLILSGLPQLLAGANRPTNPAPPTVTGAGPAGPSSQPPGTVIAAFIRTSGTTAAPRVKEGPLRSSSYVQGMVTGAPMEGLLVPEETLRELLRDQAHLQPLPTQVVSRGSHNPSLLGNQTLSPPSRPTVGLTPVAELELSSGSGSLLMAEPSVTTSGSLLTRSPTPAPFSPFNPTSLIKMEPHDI
Summary of the method: as §1

ELK4 = molecular target: T2, ELK4 (Homo sapiens, UniProt P28324-2 1-405); conditions: protein: recombinant; tags: N-terminal GST; dsDNA, one strand shown
T2 sequence: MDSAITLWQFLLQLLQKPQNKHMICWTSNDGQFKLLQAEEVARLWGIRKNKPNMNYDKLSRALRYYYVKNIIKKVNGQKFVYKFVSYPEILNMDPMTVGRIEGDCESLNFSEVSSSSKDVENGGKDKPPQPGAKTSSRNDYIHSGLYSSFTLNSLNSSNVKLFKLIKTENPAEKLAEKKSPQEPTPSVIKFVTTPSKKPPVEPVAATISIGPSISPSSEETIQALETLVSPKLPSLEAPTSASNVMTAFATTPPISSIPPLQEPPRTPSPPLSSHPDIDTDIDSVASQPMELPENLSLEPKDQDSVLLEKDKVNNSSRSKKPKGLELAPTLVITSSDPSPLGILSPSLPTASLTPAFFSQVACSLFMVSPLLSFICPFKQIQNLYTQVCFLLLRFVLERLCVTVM
Summary of the method: as §1

ELF3 = molecular target: T3, ELF3 (Homo sapiens, UniProt P78545 1-371); conditions: protein: recombinant; tags: N-terminal GST; dsDNA, one strand shown
T3 sequence: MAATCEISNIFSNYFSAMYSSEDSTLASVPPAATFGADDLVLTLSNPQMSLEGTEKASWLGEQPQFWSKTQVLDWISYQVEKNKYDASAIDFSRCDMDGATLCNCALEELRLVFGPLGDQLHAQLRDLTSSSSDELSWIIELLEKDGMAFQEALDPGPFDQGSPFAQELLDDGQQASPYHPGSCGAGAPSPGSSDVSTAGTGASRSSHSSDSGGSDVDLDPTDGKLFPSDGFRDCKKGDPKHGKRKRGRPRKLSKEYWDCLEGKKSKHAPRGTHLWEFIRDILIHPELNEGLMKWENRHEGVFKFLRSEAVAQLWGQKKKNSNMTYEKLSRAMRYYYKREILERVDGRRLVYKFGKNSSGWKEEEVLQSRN
Summary of the method: as §1

CRX = CRX (Homo sapiens, UniProt O43186 1-299); conditions: protein: recombinant; tags: N-terminal GST; dsDNA, one strand shown
Chain of CRX (O43186 whole entry): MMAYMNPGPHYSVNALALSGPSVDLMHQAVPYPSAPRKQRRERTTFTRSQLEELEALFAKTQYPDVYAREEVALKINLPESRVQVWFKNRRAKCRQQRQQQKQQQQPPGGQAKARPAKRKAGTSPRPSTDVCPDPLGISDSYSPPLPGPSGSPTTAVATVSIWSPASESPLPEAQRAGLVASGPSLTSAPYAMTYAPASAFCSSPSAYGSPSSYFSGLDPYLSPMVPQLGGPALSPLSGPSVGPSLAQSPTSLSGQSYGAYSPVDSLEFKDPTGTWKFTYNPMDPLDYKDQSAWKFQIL
Summary of the method: as §1

FEV = molecular target: T4, FEV (Homo sapiens, UniProt Q99581 1-238); conditions: protein: recombinant; tags: N-terminal GST; dsDNA, one strand shown
T4 sequence: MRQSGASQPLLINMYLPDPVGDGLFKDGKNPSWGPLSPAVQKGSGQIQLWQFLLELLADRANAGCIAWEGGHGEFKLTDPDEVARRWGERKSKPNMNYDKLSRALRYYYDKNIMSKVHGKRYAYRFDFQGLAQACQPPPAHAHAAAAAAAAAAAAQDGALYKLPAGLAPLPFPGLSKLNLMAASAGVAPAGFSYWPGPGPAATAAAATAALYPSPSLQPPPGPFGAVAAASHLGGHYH
Summary of the method: as §1

ETV2 = molecular target: T5, ETV2 (Homo sapiens, UniProt O00321 1-342); conditions: protein: recombinant; tags: N-terminal GST; dsDNA, one strand shown
T5 sequence: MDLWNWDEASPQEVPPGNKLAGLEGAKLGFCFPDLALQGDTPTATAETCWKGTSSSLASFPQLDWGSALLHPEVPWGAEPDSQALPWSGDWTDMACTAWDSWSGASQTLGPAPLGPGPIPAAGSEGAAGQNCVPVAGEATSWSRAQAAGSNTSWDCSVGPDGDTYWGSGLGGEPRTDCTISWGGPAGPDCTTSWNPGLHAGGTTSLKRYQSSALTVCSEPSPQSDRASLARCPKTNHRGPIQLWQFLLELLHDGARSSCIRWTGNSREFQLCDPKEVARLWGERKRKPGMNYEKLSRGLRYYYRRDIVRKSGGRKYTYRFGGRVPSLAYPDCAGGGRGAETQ
Summary of the method: as §1

ETV1 = ETV1 (Homo sapiens, UniProt P50549 1-477); conditions: protein: recombinant; tags: N-terminal GST; dsDNA, one strand shown
Chain of ETV1 (P50549 whole entry): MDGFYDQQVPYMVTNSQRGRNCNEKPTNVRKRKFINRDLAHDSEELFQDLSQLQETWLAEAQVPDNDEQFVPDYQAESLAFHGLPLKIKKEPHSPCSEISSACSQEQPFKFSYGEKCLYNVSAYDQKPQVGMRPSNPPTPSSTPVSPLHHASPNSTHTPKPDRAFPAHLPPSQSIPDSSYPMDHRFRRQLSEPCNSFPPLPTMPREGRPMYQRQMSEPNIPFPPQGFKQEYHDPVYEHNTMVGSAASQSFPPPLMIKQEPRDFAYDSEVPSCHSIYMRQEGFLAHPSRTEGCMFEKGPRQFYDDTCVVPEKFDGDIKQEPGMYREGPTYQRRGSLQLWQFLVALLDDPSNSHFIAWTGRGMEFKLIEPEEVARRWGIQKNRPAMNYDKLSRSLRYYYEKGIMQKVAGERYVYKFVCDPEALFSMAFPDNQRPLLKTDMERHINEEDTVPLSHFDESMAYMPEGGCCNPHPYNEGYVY
Summary of the method: as §1

Sequence | binding signal (ETV5) | binding signal (HSF1) | binding signal (SPIC) | binding signal (ELF4) | binding signal (ELK4) | binding signal (ELF3) | binding signal (CRX) | binding signal (FEV) | binding signal (ETV2) | binding signal (ETV1)
AATCGA | 1.05 fold enrichment (6-mer frequency, TF over GST control) | 1.38 fold enrichment (6-mer frequency, TF over GST control) | 1.11 fold enrichment (6-mer frequency, TF over GST control) | 1.03 fold enrichment (6-mer frequency, TF over GST control) | 1.03 fold enrichment (6-mer frequency, TF over GST control) | 1.11 fold enrichment (6-mer frequency, TF over GST control) | 1.2 fold enrichment (6-mer frequency, TF over GST control) |  |  | 
GATACT | 1.07 fold enrichment (6-mer frequency, TF over GST control) | 1.07 fold enrichment (6-mer frequency, TF over GST control) | 1.05 fold enrichment (6-mer frequency, TF over GST control) | 1.18 fold enrichment (6-mer frequency, TF over GST control) | 1.18 fold enrichment (6-mer frequency, TF over GST control) |  | 1.07 fold enrichment (6-mer frequency, TF over GST control) | 1.1 fold enrichment (6-mer frequency, TF over GST control) | 1.02 fold enrichment (6-mer frequency, TF over GST control) | 1.1 fold enrichment (6-mer frequency, TF over GST control)
CGACGA | 1.15 fold enrichment (6-mer frequency, TF over GST control) | 1.16 fold enrichment (6-mer frequency, TF over GST control) | 1.2 fold enrichment (6-mer frequency, TF over GST control) | 1.17 fold enrichment (6-mer frequency, TF over GST control) | 1.08 fold enrichment (6-mer frequency, TF over GST control) |  |  | 1.1 fold enrichment (6-mer frequency, TF over GST control) | 1.01 fold enrichment (6-mer frequency, TF over GST control) | 1.07 fold enrichment (6-mer frequency, TF over GST control)
GAAAAG | 1.02 fold enrichment (6-mer frequency, TF over GST control) | 1.22 fold enrichment (6-mer frequency, TF over GST control) | 1.1 fold enrichment (6-mer frequency, TF over GST control) | 1.05 fold enrichment (6-mer frequency, TF over GST control) | 1.01 fold enrichment (6-mer frequency, TF over GST control) |  | 1.01 fold enrichment (6-mer frequency, TF over GST control) | 1.04 fold enrichment (6-mer frequency, TF over GST control) | 1.11 fold enrichment (6-mer frequency, TF over GST control) | 1.15 fold enrichment (6-mer frequency, TF over GST control)
TTATCA | 1.05 fold enrichment (6-mer frequency, TF over GST control) | 1.44 fold enrichment (6-mer frequency, TF over GST control) | 1.12 fold enrichment (6-mer frequency, TF over GST control) | 1.08 fold enrichment (6-mer frequency, TF over GST control) | 1.2 fold enrichment (6-mer frequency, TF over GST control) |  | 2.19 fold enrichment (6-mer frequency, TF over GST control) | 1.06 fold enrichment (6-mer frequency, TF over GST control) | 1.13 fold enrichment (6-mer frequency, TF over GST control) | 1.06 fold enrichment (6-mer frequency, TF over GST control)
AATAGG | 1.16 fold enrichment (6-mer frequency, TF over GST control) | 1.02 fold enrichment (6-mer frequency, TF over GST control) | 1.14 fold enrichment (6-mer frequency, TF over GST control) | 1.04 fold enrichment (6-mer frequency, TF over GST control) | 1.08 fold enrichment (6-mer frequency, TF over GST control) | 1.09 fold enrichment (6-mer frequency, TF over GST control) | 1.21 fold enrichment (6-mer frequency, TF over GST control) | 1.13 fold enrichment (6-mer frequency, TF over GST control) |  | 1.25 fold enrichment (6-mer frequency, TF over GST control)
ACTAAG | 1.04 fold enrichment (6-mer frequency, TF over GST control) | 1.32 fold enrichment (6-mer frequency, TF over GST control) | 1.19 fold enrichment (6-mer frequency, TF over GST control) | 1.1 fold enrichment (6-mer frequency, TF over GST control) | 1.02 fold enrichment (6-mer frequency, TF over GST control) | 1.11 fold enrichment (6-mer frequency, TF over GST control) | 1.76 fold enrichment (6-mer frequency, TF over GST control) | 1.02 fold enrichment (6-mer frequency, TF over GST control) |  | 1.15 fold enrichment (6-mer frequency, TF over GST control)
AGCCTC | 1.27 fold enrichment (6-mer frequency, TF over GST control) | 1.3 fold enrichment (6-mer frequency, TF over GST control) | 1.25 fold enrichment (6-mer frequency, TF over GST control) | 1.36 fold enrichment (6-mer frequency, TF over GST control) | 1.13 fold enrichment (6-mer frequency, TF over GST control) | 1.22 fold enrichment (6-mer frequency, TF over GST control) | 1.33 fold enrichment (6-mer frequency, TF over GST control) | 1.27 fold enrichment (6-mer frequency, TF over GST control) |  | 1.13 fold enrichment (6-mer frequency, TF over GST control)
GTTTAT | 1.07 fold enrichment (6-mer frequency, TF over GST control) | 1.14 fold enrichment (6-mer frequency, TF over GST control) | 1.12 fold enrichment (6-mer frequency, TF over GST control) | 1.07 fold enrichment (6-mer frequency, TF over GST control) | 1.05 fold enrichment (6-mer frequency, TF over GST control) | 1.27 fold enrichment (6-mer frequency, TF over GST control) | 1.33 fold enrichment (6-mer frequency, TF over GST control) | 1.02 fold enrichment (6-mer frequency, TF over GST control) |  | 1.03 fold enrichment (6-mer frequency, TF over GST control)
CCTCGT | 1.19 fold enrichment (6-mer frequency, TF over GST control) | 1.08 fold enrichment (6-mer frequency, TF over GST control) | 1.25 fold enrichment (6-mer frequency, TF over GST control) | 1.25 fold enrichment (6-mer frequency, TF over GST control) | 1.29 fold enrichment (6-mer frequency, TF over GST control) | 1.24 fold enrichment (6-mer frequency, TF over GST control) |  | 1.18 fold enrichment (6-mer frequency, TF over GST control) |  | 1.39 fold enrichment (6-mer frequency, TF over GST control)
TGATCG | 1.03 fold enrichment (6-mer frequency, TF over GST control) | 1.18 fold enrichment (6-mer frequency, TF over GST control) | 1.11 fold enrichment (6-mer frequency, TF over GST control) | 1.05 fold enrichment (6-mer frequency, TF over GST control) | 1.13 fold enrichment (6-mer frequency, TF over GST control) |  | 1.21 fold enrichment (6-mer frequency, TF over GST control) | 1.01 fold enrichment (6-mer frequency, TF over GST control) |  | 1.09 fold enrichment (6-mer frequency, TF over GST control)
GTGCTA | 1.16 fold enrichment (6-mer frequency, TF over GST control) | 1.07 fold enrichment (6-mer frequency, TF over GST control) | 1.17 fold enrichment (6-mer frequency, TF over GST control) | 1.07 fold enrichment (6-mer frequency, TF over GST control) | 1.08 fold enrichment (6-mer frequency, TF over GST control) | 1.12 fold enrichment (6-mer frequency, TF over GST control) |  | 1.11 fold enrichment (6-mer frequency, TF over GST control) |  | 1.1 fold enrichment (6-mer frequency, TF over GST control)
TGGTTA | 1.03 fold enrichment (6-mer frequency, TF over GST control) | 1.03 fold enrichment (6-mer frequency, TF over GST control) | 1.25 fold enrichment (6-mer frequency, TF over GST control) | 1.02 fold enrichment (6-mer frequency, TF over GST control) | 1.06 fold enrichment (6-mer frequency, TF over GST control) | 1.16 fold enrichment (6-mer frequency, TF over GST control) | 1.15 fold enrichment (6-mer frequency, TF over GST control) | 1.05 fold enrichment (6-mer frequency, TF over GST control) |  | 1.01 fold enrichment (6-mer frequency, TF over GST control)
ATGAAG | 1.01 fold enrichment (6-mer frequency, TF over GST control) | 1.07 fold enrichment (6-mer frequency, TF over GST control) | 1.14 fold enrichment (6-mer frequency, TF over GST control) | 1.08 fold enrichment (6-mer frequency, TF over GST control) | 1.17 fold enrichment (6-mer frequency, TF over GST control) | 1.02 fold enrichment (6-mer frequency, TF over GST control) | 1.04 fold enrichment (6-mer frequency, TF over GST control) |  |  | 
AAGCGC | 1.09 fold enrichment (6-mer frequency, TF over GST control) | 1.08 fold enrichment (6-mer frequency, TF over GST control) | 1.14 fold enrichment (6-mer frequency, TF over GST control) | 1.12 fold enrichment (6-mer frequency, TF over GST control) | 1.2 fold enrichment (6-mer frequency, TF over GST control) | 1.16 fold enrichment (6-mer frequency, TF over GST control) | 1.27 fold enrichment (6-mer frequency, TF over GST control) | 1.14 fold enrichment (6-mer frequency, TF over GST control) |  | 1.09 fold enrichment (6-mer frequency, TF over GST control)
